DAX1 inh-1: DAX1 (NR0B1) inhibitors on StAR promoter, primary screen, cell-based, luminescence, SF-1 (NR5A1), full-length DAX-1 | HEK293T StAR-luciferase reporter, SF-1/DAX-1 repression relief | inhibition, % at 6.8 µM | actives 1.1% (n = 370,000) | AID 652010, 2013;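 active = inhibition above the mean over all tested compounds plus 3 SD, cut at about 3.6% in these data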;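 note: 0% = DAX-1 cells with DMSO and 100% = cells lacking DAX-1 with DMSO; higher inhibition means more luminescence from relief of DAX-1 repression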
hgDAF-12 ag: H. glycines DAF-12 receptor agonists, primary screen, cell-based, luminescence, HEK293, GAL4 fusion, UAS-luciferase; HEK293 GAL4-hgDAF12 UAS-luciferase reporter, agonist luminescence; normalized to butyrate control; activation, % at 6.8 µM; actives 1.8% (n = 370,000); Nuclear hormone receptor DAF-12 (Heterodera glycines), GAL4 fusion;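 active = activation above a cutoff set at the mean of all screened compounds plus 3 SD, cut at about 10% in these data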;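 note: 0% = DMSO wells and 100% = sodium butyrate wells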
SMARCA2 activ: SMARCA2 (BRM) function activators, primary screen, cell-based, luminescence, high throughput; activation, % at 9.1 µM; actives 1% (n = 370,000); MG213 cells, MMTV-luciferase reporter, dexamethasone, overnight; in the data active = activation above about 7.8%;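 note: 0% = vehicle wells and 100% = reference activator wells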
ssDAF-12 act: S. stercoralis DAF-12 nuclear receptor activators, primary screen, cell-based, luminescence, HEK293, GRIP1 co-expression, lit1-tk-luc | actives 1% (n = 370,000) | AID 652126, 2013 | activation, % at 6.8 µM | HEK293 ssDAF-12/GRIP1 lit1-tk-luc reporter; % of 3 µM dafachronic acid response;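 active = activation above the mean over all tested compounds plus 3 SD, cut at about 0.9% in these data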;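 note: 0% = DMSO-only wells and 100% = 3 µM delta7-dafachronic acid wells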
DAX1 inh-2: DAX1 (NR0B1) inhibitors, primary screen, cell-based, HEK293, Gal4-DAX1, luciferase luminescence | HEK293 Gal4-DAX1 luciferase reporter | inhibition, % at 6.75 µM | actives 0.99% (n = 340,000);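 active = inhibition above the mean over all tested compounds plus 3 SD, cut at about 4.2% in these data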;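 note: 0% = DAX1-transfected cells with DMSO and 100% = empty-vector control cells with DMSO; inhibition shows as a rise in luminescence from relieved DAX1 repression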
Target sequence (P51843 207-470 limits assumed): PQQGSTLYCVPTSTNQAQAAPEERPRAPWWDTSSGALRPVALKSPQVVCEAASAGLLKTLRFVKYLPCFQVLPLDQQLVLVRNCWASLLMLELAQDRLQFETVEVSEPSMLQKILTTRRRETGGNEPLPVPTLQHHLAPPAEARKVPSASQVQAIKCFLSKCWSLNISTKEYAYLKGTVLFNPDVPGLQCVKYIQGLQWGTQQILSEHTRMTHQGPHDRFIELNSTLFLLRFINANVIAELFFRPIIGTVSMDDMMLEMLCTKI
hcDAF-12 act: H. contortus DAF-12 nuclear receptor activators, primary screen, cell-based, luminescence, HEK293, lit1-tk-luc reporter; HEK293 hcDAF-12 lit1-tk-luc reporter; 0% DMSO, 100% Δ7-dafachronic acid; activation, % at 6.8 µM; actives 1.4% (n = 370,000);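 active = activation above the mean of all tested compounds plus 3 SD, cut at about 5.5% in these data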;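 note: 100% = response to 3 µM Δ7-dafachronic acid high control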
SMARCA2 act conf: SMARCA2 (BRM) function activators, confirmation, cell-based, luminescence, triplicate | actives 30% (n = 3,500) | shares compounds with SMARCA2 activ | activation, % at 9.1 µM | MG213 cells, MMTV-luciferase with dexamethasone, overnight; MG213 cells expressing E1A, Rb sequestered; DMSO wells 0%, reference activator 100%;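 active = activation above its plate's cutoff, the mean activation of tested wells plus 3 SD, cut at about 7.9% in these data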
GAL4-VP16 Luc: GAL4-VP16 luciferase reporter activation, counter-screen for SMARCA2 (BRM) activator project, cell-based, pG5luc, luminescence, high throughput. activation, % at 9.1 µM. shares compounds with SMARCA2 activ. actives 41% (n = 3,500). HEK293 GAL4-VP16 pG5luc reporter; scaled: DMSO wells 0%, SAHA wells 100%;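 active = activation above the solvent-only control well mean plus 3 SD, averaged across control plates, cut at about 5.2% in these data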
LXRb hcDAF ctr: LXR agonists, Gal4 luciferase reporter, confirmation, counter-screen for hcDAF-12 agonist project, cell-based, luminescence, HEK293, H. contortus campaign. shares compounds with hcDAF-12 act. AID 743027, 2013. activation, % at 6.8 µM. HEK293 Gal4-LXR tk-luc reporter, 24 h; normalized: DMSO 0%, positive control 100%. 3,400 tested, under 10 active;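 active = mean percent activation of the reporter above a cutoff set as the average over tested compounds plus their standard deviation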
Target sequence (P55055 whole entry, looked up, the tested form may be a part): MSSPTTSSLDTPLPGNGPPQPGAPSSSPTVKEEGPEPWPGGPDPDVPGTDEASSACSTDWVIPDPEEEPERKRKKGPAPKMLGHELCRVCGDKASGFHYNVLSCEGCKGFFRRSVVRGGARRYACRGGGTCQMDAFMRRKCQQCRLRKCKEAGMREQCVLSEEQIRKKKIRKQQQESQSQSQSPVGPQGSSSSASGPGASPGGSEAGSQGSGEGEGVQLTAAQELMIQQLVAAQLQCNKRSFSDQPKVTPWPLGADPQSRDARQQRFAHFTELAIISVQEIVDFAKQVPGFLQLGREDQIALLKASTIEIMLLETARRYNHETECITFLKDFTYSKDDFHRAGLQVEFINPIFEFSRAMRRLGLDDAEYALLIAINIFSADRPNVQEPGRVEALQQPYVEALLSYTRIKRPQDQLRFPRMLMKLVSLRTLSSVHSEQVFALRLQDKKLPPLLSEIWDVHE
hcDAF12 conf: H. contortus DAF-12 receptor agonists, confirmation, cell-based, luminescence, HEK293, lit1-tk-luc, triplicate. shares compounds with hcDAF-12 act. HEK293 hcDAF-12 lit1-tk-luc reporter; % of Δ7-dafachronic acid response. activation, % at 6.8 µM. actives 61% (n = 3,400);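 active = mean activation across triplicate tests above the threshold derived from the earlier primary screen, cut at about 5.5% in these data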;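 note: 0% = DMSO only wells and 100% = 3 µM Δ7-dafachronic acid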
hgDAF12 ag: H. glycines DAF-12 receptor agonists, confirmation, cell-based, luminescence, HEK293, GAL4-LBD fusion. actives 80% (n = 3,300). AID 743050, 2013. activation, % at 6.8 µM. shares compounds with hgDAF-12 ag. HEK293 GAL4-hgDAF12 luciferase reporter, agonist mode; percent of butyrate response;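 active = mean activation over triplicate wells above the hit cutoff derived from the earlier primary screen, cut at about 11% in these data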;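 note: 0% = DMSO low control and 100% = 2 mM sodium butyrate high control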
LXRb DAF12 ctr: LXR agonists, Gal4 luciferase reporter, confirmation, counter-screen for hgDAF-12 agonist project, cell-based, luminescence, HEK293, H. glycines campaign; activation, % at 6.8 µM; 3,300 tested, under 10 active; 24 h; shares compounds with hgDAF-12 ag;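 active = mean activation of the triplicate above a set limit carried over from the primary screen, none filed active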
* = called active by the depositor; nt = not tested or not shown; ! = repeats disagree. Most compounds without a hit are left out; they make up all but 4.8% or so of the library.

SMILES	DAX1 inh-1	hgDAF-12 ag	SMARCA2 activ	ssDAF-12 act	DAX1 inh-2	hcDAF-12 act	LXRb hcDAF ctr	hcDAF12 conf	others
O=c1[nH]c(=O)n(Cc2ccccc2)c(O)c1/C=C1\C=Nc2ccccc21	-0.3	-0.1	1.1	-0.7	0.3	4.3	nt	nt
O=S(=O)(c1ccc(Cl)cc1)N1Cc2ccc(Br)cc2-n2nncc2C1	1.5	1.0	-5.3	-0.9	nt	-1.1	nt	nt
Cc1ccc(-c2nn(Cc3ccccc3)cc2C=O)cc1	3.3	7.8	0.9	-0.4	1.7	9.4*	0.3	4.4
O=C1c2ccccc2-c2cc3ccccc3cc21	0.5	5.5	7.8	0.6	1.8	6.6*	0.3	7.1*
COc1cc(CNCCc2c[nH]c3ccccc23)cc(OC)c1	0.1	0.1	1.4	-1.1	0.9	8.5*	-0.2	1.2
O=C1NC(=O)N(Cc2ccccc2)C(=O)/C1=C\C=C\c1ccco1	1.2	3.7	0.7	-1.0	-0.1	2.1	nt	nt
CS(=O)(=O)c1ccc(C2=C(CNC(=O)c3ccc([N+](=O)[O-])cc3)[C@H]3CC[C@@H](C2)N3Cc2ccccc2)cc1	-1.1	1.9	-3.9	-0.9	-0.9	-0.4	nt	nt
COC(=O)C1=C(c2ccc(OC(F)(F)F)cc2)C[C@@H]2CC[C@H]1N2C(=O)NCc1ccco1	-1.4	0.2	-2.7	-0.1	nt	-1.3	nt	nt
Cc1ccsc1C(=O)C1CCCN(Cc2cnn(C)c2)C1 (stereo not given)	-0.5	-3.9	-2.8	-1.0	-1.2	0.2	nt	nt
Cc1ccc(-n2c(O)c(C=Nc3ccccc3N)c(=O)[nH]c2=O)cc1C	4.4*	9.8	4.4	0.7	0.7	7.8*	-0.1	2.8
NC(=O)c1cn(C2OC(CO)C(O)C2O)c2ncnc(N)c12 (stereo not given)	-3.0	-14.9	-13.3	-2.8	-2.8	-4.0	nt	nt
CCOP(=O)(OCC)C1(O)C(=O)Nc2ccccc21 (stereo not given)	0.3	0.1	-0.3	0.1	0.8	7.1*	-0.2	3.1
CC(=Nc1ccccc1N)c1c(O)n(C)c(=O)[nH]c1=O	1.8	10.0	6.4	1.8*	3.2	7.7*	-0.3	0.9
Cc1ccc(-n2c(/C=C/c3ccccn3)nc3ccccc3c2=O)cc1	-0.4	-0.5	1.4	-1.0	-1.8	-0.4	nt	nt
CCC(N)Cc1c[nH]c2ccccc12 (stereo not given)	-0.2	-0.5	-3.3	0.3	0.0	7.2*	-0.2	5.2
CN1CCN(c2c(N)c(=O)oc3ccccc23)CC1	1.9	-0.5	-3.5	-1.5	-0.3	0.9	nt	nt
O=C(c1ccccc1)N1Cc2cc(Br)ccc2-n2nncc2C1	-0.4	0.0	-0.8	-0.9	nt	0.1	nt	nt
CC(=O)n1cc(C=C2C(=O)NC(=O)NC2=O)c2ccccc21	1.5	-1.7	-1.8	0.5	1.1	9.8*	0.0	4.8
C=C1C(=O)C(C)=C2C(=O)N3Cc4[nH]c5ccccc5c4CC3(C(=O)OC)C12 (stereo not given)	-1.3	-1.9	9.2*	-1.6	nt	0.0	nt	nt	SMARCA2 act conf=6.6;GAL4-VP16 Luc=2.5
COC(=O)C1=C[C@H]([C@@H](C)[C@H](OC)c2ccccc2Br)[C@@H]2[C@H]1c1ccccc1N2C	-0.6	-0.7	-5.1	-1.1	nt	-1.2	nt	nt
CCCCn1c(=O)c(C(=O)Nc2ccsc2C(=O)OC)c(O)c2ccccc21	0.6	2.7	-0.8	0.3	-0.4	7.2*	-0.1	5.3
CCCCn1c(=O)c(C(=O)Nc2ccccc2F)c(O)c2ccccc21	-0.1	0.3	-2.4	0.2	0.2	7.0*	0.0	6.1*
O=c1[nH]c(=O)n(CC2CCCO2)c(O)c1/C=C1\C=Nc2ccccc21 (stereo not given)	0.0	4.8	0.5	-0.7	5.4*!	6.1*	0.0	4.2
O=C(c1cc2cc(Br)ccc2[nH]1)N1CCC2(CC1)OCCO2	0.3	3.2	-1.2	-0.1	0.3	7.6*	0.0	5.2
CCOC(=O)[C@]12Cc3cc(Cl)ccc3[C@H]1N(C1CCCCC1)C(=O)c1cc(OC)ccc12	-6.5	-17.0	-10.2	-2.4	nt	-4.8	nt	nt
Cc1c(N=Nc2c(O)n(-c3ccc(Br)cc3)c(=O)[nH]c2=O)c(=O)n(-c2ccccc2)n1C	0.5	-2.3	-1.5	-0.8	2.4	-0.5	nt	nt
CC(C)(C)NC(=O)C1CN=C(c2ccccc2)c2cc(Cl)ccc2N1C(=O)C1CCC1 (stereo not given)	1.5	3.0	-3.5	-0.4	nt	0.3	nt	nt
Cc1cc(=O)oc2cc(OCC(=O)N3CCC(C(=O)O)(c4ccccc4)CC3)ccc12	-0.5	-3.2	-3.4	-1.4	3.7	0.0	nt	nt
c1ccc2c(CN3CCOCC3)c[nH]c2c1	0.0	-0.8	-2.0	-0.9	0.7	7.0*	-0.3	4.8

High-throughput results deposited in PubChem BioAssay by The Scripps Research Institute Molecular Screening Center.
